Source: PubChem BioAssay AID1985 (Southern Research Specialized Biocontainment Screening …, 2009)
Among all 2,300 compounds or so, about 1,000 (43%) were called active. So high a share suggests a set chosen from earlier hits. The list shows a part of the results. Measured potencies and affinities stand elsewhere. A number with no mark means an inactive call. How the calls were made is not given here.

Assay: PhoP regulon inhibitor project modified counter assay, GFP fluorescence readout, dose response (AID 1985)
Details: S. Typhi, 4 h; series mostly up to 150 µM; inhibition: at the top concentration

SMILES | inhibition [%]
O=C(OCc1nc2ccccc2s1)c1ccco1 | -20.7
O=C(O)CC/C(=C\c1ccccc1[N+](=O)[O-])c1nc2ccccc2s1 | -10.3
O=C1CCCC(=O)N1c1ccc(N2CCOCC2)c([N+](=O)[O-])c1 | 8.04
CCn1cc(C(=O)NCCc2ccccc2)c(=O)c2cc(F)c(N3CCN(C)CC3)cc21 | 27.2
CN(C)CCN1C(=O)C(O)=C(C(=O)c2cc3ccccc3o2)C1c1ccccn1 (stereo unspecified) | -2.92
O=C(Cn1nc(Cc2ccncc2)c2ccccc2c1=O)Nc1cccnc1Cl | -17.7
COc1ccc(N(CCCN2C(=O)c3cccc4cccc(c34)C2=O)C(=O)c2cccnc2)cc1 | -14.9
O=C(NCc1ccc2c(c1)OCO2)c1ccc2c(c1)C(=O)N(Cc1cccnc1)C2=O | 21.3
O=C(c1ccco1)N1CCCN(Cc2nc(-c3ccc4c(c3)OCO4)no2)CC1 | 4.01
C1CCC(n2nnnc2CN2CCN(C3CCCC3)CC2)CC1 | -7.1
CCN(CC)CCOC(=O)c1ccc(N/C=C(/C#N)c2nc(-c3ccc(OC)c(OC)c3)cs2)cc1 | -34.1
Cc1ccc(-n2ncc3c(=O)[nH]cnc32)c(C)c1 | -5.17
O=C(Nc1cccc(OCC(=O)N2CCOCC2)c1)c1cccc([N+](=O)[O-])c1 | -2.28
N/C(=N\OC(=O)N1CCOCC1)c1ccccc1 | 35
O=C1c2ccccc2C(=O)C1(CO)c1ccc(OC(F)F)cc1 | -10.3
Cc1nnc(SCC(=O)Nc2cc(S(=O)(=O)N3CCCC3)ccc2Cl)s1 | -10.1
COc1ccc(C)cc1S(=O)(=O)N1CCCC(C(=O)NCC2CCCO2)C1 (stereo unspecified) | -6.63
COC(=O)C1=C(C(=O)OC)SC(=C2C(=S)C(C)(C)N(C(=O)C3CC3)c3ccccc32)S1 | -28.7
O=C(NCC1CC1)Nc1cccs1 | 37.6
CC(C)(C)NC(=O)NC(=O)COC(=O)CCC1CCCC1 | 4.5
Cc1c(C(=O)O)oc2c3c(ccc12)OCCO3 | 29
CC(Nc1nc(N2CCCCC2)nc2ccccc12)c1ccccc1 (stereo unspecified) | 30.2
c1ccc(CNc2nc(N3CCN(Cc4ccccc4)CC3)nc3ccccc23)cc1 | 34.2
COc1ccc(C(CC(=O)O)NC(=O)C2CCCCC2)cc1 (stereo unspecified) | 13

SMILES | inhibition [%]
COc1ccc(N2CCN(C(CNC(=O)c3ccc4c(c3)OCO4)c3ccco3)CC2)cc1 (stereo unspecified) | 16.9
CCCOc1ccc(-c2cn3ccccc3n2)cc1 | 28.7
COC(=O)c1ccc(NC(=O)c2ccccc2N(C)S(=O)(=O)c2ccccc2)cc1 | 5.7
Cc1cccc(N2CCN(C(=O)CCN3C(=S)NC(C)(C)CC3C)CC2)c1C (stereo unspecified) | -23.3
CC(C)OCCCn1c(=S)[nH]c2cc3c(cc2c1=O)OCO3 | 5.66
O=C(NCc1ccccn1)c1nc(Cn2ccc([N+](=O)[O-])n2)no1 | 34
CC(C)c1ccc(N(C(=O)C(F)(F)F)C(C(=O)NC2CCCCC2)c2ccncc2)cc1 (stereo unspecified) | 13.1
O=C(CN1CCCC1)Nc1ccc(-c2nc3cc(NC(=O)CN4CCCC4)ccc3o2)cc1 | 9.55
CC(=O)c1c(N2CCN(c3cccc(Cl)c3)CC2)nc(=S)n(-c2ccccc2)c1C | -26.7
COc1cccc(NC(=O)CSc2nncn2-c2ccccn2)c1 | -8.62
COc1ccc(Nc2nc(-c3ccccc3)nc3ccccc23)cc1S(=O)(=O)N1CCOCC1 | 4.27
COc1ccc(OC)c(CCNC(=O)CS(=O)(=O)Cc2nc(-c3ccccc3C)oc2C)c1 | 0.83
COC(=O)c1ccc(Cn2c(O)c(N=NC(N)=S)c3ccccc32)o1 | -17.6
c1ccc(CSc2ccc(-c3cccs3)nn2)nc1 | 1.12
CCc1nnc(NC(=O)c2ccc(S(C)(=O)=O)cc2)s1 | 5.26
Cc1ccc2[nH]cc(CCNC(=O)c3cccnc3)c2c1 | -25.4
COc1ccc(-c2csc(N)n2)cc1F | -20.7
Cc1ccc(NC(=O)OCc2cccs2)cc1 | 13.1
O=C(Nc1ccc(Cc2ccncc2)cc1)c1cccs1 | 4.58
Cc1cc(C)cc(NC(=O)CSc2nnc(CNC(=O)c3cccs3)o2)c1 | -6.33
Nc1nc(SCC(=O)N2CCCC2)[nH]c(=O)c1NC(=O)c1cccs1 | 18.5
CC(C)(C)n1nc2c(c1NC(=O)c1cccs1)CS(=O)C2 (stereo unspecified) | -9.23
CCc1ccc2c(c1)CCCN2C(=O)c1ccccc1C(=O)O | -6.15
CC1Cc2ccccc2N1S(=O)(=O)c1cccc(C(=O)N2CC(=O)Nc3ccccc32)c1 (stereo unspecified) | -7.55

SMILES | inhibition [%]
Cc1noc(C)c1CCC(=O)N1CCCC(CCC(=O)NCc2ccc(F)c(F)c2)C1 (stereo unspecified) | -6.11
COc1ccc(NS(=O)(=O)c2cc(NC(=O)c3ccc(C)s3)ccc2N2CCOCC2)cc1 | 17
CCCC(=O)c1c(NC)cc(C)oc1=O | -13.9
CCOC(=O)C1=C(O)c2ccccc2C(=O)/C1=C\c1ccc(C)cc1 | 29
CCOc1cc(C2NC(=O)N(C)C(C)=C2[N+](=O)[O-])ccc1OC(C)=O (stereo unspecified) | 11.2
CCc1nc(N)nc(N)c1-c1ccc(Cl)cc1 | 13.8
NCCCCCc1nnc(SCc2ccc(Cl)cc2Cl)o1 | 3.7
CCNc1nc(N)nc(Oc2ccc(OCCOc3ccc(Cl)cc3Cl)nn2)n1 | -6.34
COc1ccc(C2C(C#N)=C(N)Oc3n[nH]c(C)c32)cc1CSc1ccccn1 (stereo unspecified) | -16
COc1ccc(CCNC2CCCCC2)cc1 | -18.6
COc1ccc(OCC(=O)Nc2ccc3c(c2)nc(CCN2CCC(C)CC2)n3C)cc1 | -9.84
CCOC(=O)c1cccc(NC(=O)C2CCC(CNc3c(N4CCOCC4)c(=O)c3=O)CC2)c1 (stereo unspecified) | -8.32
Cc1ccc(-c2c(C)n([O-])c3c([n+]2=O)CCCC3)o1 | -18.5
O=C(CCNC(=O)c1ccco1)Nc1cccc(Br)c1 | 16.5
O=C(CSc1ccc(Cl)cc1)c1ccco1 | 20.1
OCCN1CCN(CCCN2c3ccccc3Sc3ccc(C(F)(F)F)cc32)CC1 | -10.2
c1ccc2c(c1)OC(CCCN1CCCCC1)c1ccccc1S2 (stereo unspecified) | 30.4
Cc1cc(Cl)ccc1OCCCC(=O)N1CCCc2ccccc21 | -29.3
CSc1ccc2c(c1)N(CCC1CCCCN1C)c1ccccc1S2 (stereo unspecified) | 5.05
c1ccc(-c2nc(NC3CC3)nc(-n3ccnc3)n2)cc1 | -12.8
COc1ccc(C2C(C(=O)NCc3cccnc3)c3ccccc3C(=O)N2C)cc1OC (stereo unspecified) | 3.91
N#Cc1nc(Cc2ccccc2)oc1NCCN1CCOCC1 | -6.3
c1ccc2cc3c(NCCN4CCOCC4)ccnc3cc2c1 | 19.5
